Data taken from ChEMBL document CHEMBL4296182, “CO-ADD screening of NIH NCI Diversity Set V”.
For part of these data: Potency and affinity values are given separately.

Experiments:
Staphylococcus aureus = test: Antibacterial activity against Staphylococcus aureus MRSA ATCC 43300 (CO-ADD:GP_020); MIC in CAMBH media using NBS plates, by Resazurin F(560/590); type: functional; settings: Concentration 20 uM, ASSAY_TEST Inhibition of Bacterial Growth, detection method Resazurin, Fluorescence (ex560/em590), MEDIA CAMHB, plate type 384well, CORNING #3640, time 18 hr
Acinetobacter baumannii = test: Antibacterial activity against Acinetobacter baumannii ATCC 19606 (CO-ADD:GN_034); MIC in CAMBH media using NBS plates, by Resazurin F(560/590); type: functional; settings: Concentration 20 uM, ASSAY_TEST Inhibition of Bacterial Growth, detection method Resazurin, Fluorescence (ex560/em590), MEDIA CAMHB, plate type 384well, CORNING #3640, time 18 hr
Escherichia coli = test: Antibacterial activity against Escherichia coli ATCC 25922 (CO-ADD:GN_001); MIC in CAMBH media using NBS plates, by Resazurin F(560/590); type: functional; settings: Concentration 20 uM, ASSAY_TEST Inhibition of Bacterial Growth, detection method Resazurin, Fluorescence (ex560/em590), MEDIA CAMHB, plate type 384well, CORNING #3640, time 18 hr
Klebsiella pneumoniae = settings: Concentration 20 uM; ASSAY_TEST Inhibition of Bacterial Growth; detection method Absorption (OD600); MEDIA CAMHB; plate type 384well; NBS; CORNING #3640; time 18 hr
Candida albicans = settings: 20 µM
Cryptococcus neoformans = settings: Concentration 20 uM; ASSAY_TEST Inhibition of Fungal Growth; detection method Resazurin; Absorption (OD600-OD570); plate type 384well; NBS; CORNING #3640

Row | SMILES | Inhibition (Staphylococcus aureus) [%] | Inhibition (Acinetobacter baumannii) [%] | Inhibition (Escherichia coli) [%] | Inhibition (Klebsiella pneumoniae) [%] | Inhibition (Candida albicans) [%] | Inhibition (Cryptococcus neoformans) [%]
1 | O=C(/C=C/c1ccccc1)CC(c1ccccc1)N1CCOCC1 (stereo not given) | 13.93 | 0.36 | -4.09 | 21.53 | 12.7 | -9.56
2 | Cc1cc(NC(=O)OC(C)C)ccc1-c1ccc(NC(=O)OC(C)C)cc1C | 6.05 | 1.04 | -21.51 | 2.57 | 2.22 | 33.06
3 | OCCN1CCSC1=S | 15.14 | -9.39 | 8.07 | 16.39 | 1.12 | -6.82
4 | NC(=O)c1ccc(Oc2ccc(C(N)=O)cc2)cc1 | 7.05 | 9.37 | 0.31 | 15.83 | -0.45 | -7.62
5 | CCCCCC(=O)N1CCCC1 | 12.42 | -13.64 | 4.47 | 10.8 | 0.29 | -1.54
6 | Nc1ccc(OC(=O)Nc2ccc(O)cc2)cc1 | -11.3 | 1 | -11.72 | 2.2 | -2.4 | 12.42
7 | O=C(O)C1=NN(c2cc(Cl)c(S(=O)(=O)O)cc2Cl)C(=O)C1 | 10.8 | 12.97 | 19.15 | 14.41 | 2.3 | -14.45
8 | COc1cc(NC(C)=O)c2ncccc2c1NC(C)=O | 3.21 | 8.89 | -13.22 | 18.39 | 5.47 | 12.48
9 | CC(=O)Nc1c(C)cc(OCC(=O)O)cc1C | 2.34 | -5.79 | 3.28 | 20.93 | 1.74 | -9.89
10 | C=CCSC(CC)(CC)C(N)=O | 1.95 | -2.06 | -8.58 | 10.13 | 1.53 | 7.21
11 | Cc1ccc(NC(=O)Nc2cccnc2)cc1NC(=O)Nc1cccnc1 | 4.86 | 3.3 | 5.1 | 8.48 | -3.78 | -10.14
12 | CCOC(=O)c1nn(C)c2[nH]c(=O)n(C)c(=O)c12 | 7.94 | 11.46 | 12.75 | 11.59 | 2.22 | -11.62
13 | COc1cc([N+](=O)[O-])ccc1NC(=O)Oc1ccc(NC(C)=O)cc1 | 1.87 | 5.68 | 0.56 | 4.62 | 0.51 | -16.29
14 | COc1cc2c(cc1OC)C(C1(O)CCCCC1)NCC2 (stereo not given) | 18.67 | -1.81 | 15.36 | -0.68 | -2.01 | -12.78
15 | O=C(O)CCC1(c2ccccc2)NC(=O)NC1=O (stereo not given) | 11.61 | -12.39 | 7.41 | 2.37 | -1.18 | -9.46
16 | NS(=O)(=O)c1cc2c(cc1Cl)NC(Cc1ccccc1)NS2(=O)=O (stereo not given) [BENZYLHYDROCHLOROTHIAZIDE] | 8.57 | 4.78 | 13.54 | 17.47 | 3.24 | -10.94
17 | Sc1ncnc2c1ncn2C1CCCC1 | 12.18 | -2.05 | 10.82 | 10.23 | 3.52 | -6.41
18 | CCCc1nc(NC(=O)c2ccccc2)nc(NC(=O)c2ccccc2)n1 | -10.01 | -7.86 | 8.74 | 10.41 | 3.97 | -9.1
19 | CCCCn1c(OC(=S)N(CC)CC)cc(C)nc1=S | 3.12 | 15.13 | -6.8 | 13.25 | 7.15 | -2.34
20 | NC1=C2C(=O)c3ccccc3C(=O)C2=C(N)CC1 | -13.27 | 1.08 | -5.53 | 8.56 | 22.9 | -5.51
21 | CCCNC(=O)Nc1ccc(C)cc1C | 1.69 | 10.44 | -6.23 | 17.61 | 5.41 | -2.02
22 | Cc1ccc2c(c1)sc1nncn12 | 15.32 | -15.79 | 12.68 | 5.69 | -0.75 | -11.46
23 | CC1=NN(c2ccccc2)C(=O)C1C(=S)SC1CC(=O)NC1=O (stereo not given) | 3.9 | 14.97 | -13.13 | 16.67 | 6.57 | 3.97
24 | CCc1nc(N)nc(N)c1-c1ccc(N(C)Cc2ccccc2)c([N+](=O)[O-])c1 | -14.23 | -5.52 | 6.75 | 5.93 | 0.08 | -8.19
25 | Cc1ccc(C)c(N2CCN(c3ccncc3N)CC2)c1 | -5.41 | -5.32 | 7.02 | 8.69 | 3.75 | -6.74
